Data published in PubChem BioAssay (Tox21).
Unmarked numbers belong to inactive results. Where a call stands in place of a potency, no number is given. The source made the active and inactive calls. Unless noted, the call rests on the fitted dose curve; in most records, active means well fitted curve in the direction sought with a large enough effect in the repeat runs; inconclusive means weak or mixed curves; inactive means no such curve, though single readings can be large; an effect the other way counts as inactive or inconclusive.

Columns and labels:
[1] = qHTS assay for small molecule agonists of the p53 signaling pathway (AID 651631; calls by dose curve; further: nearly all actives have a fitted effect of over 15% in size)
Outline: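 Readout was fluorescence from the LiveBLAzer FRET substrate, applied for 2 h at room temperature after 16 h compound exposure at 37 °C. Cells were the p53RE-bla HCT-116 line, with beta-lactamase driven by p53 response elements.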

[2] = qHTS assay for small molecules that induce genotoxicity in human embryonic kidney cells expressing luciferase-tagged ATAD5 (AID 651632); further: nearly all actives have a fitted effect of over 15% in size
Outline: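 HEK293T cells carrying luciferase-tagged ATAD5 were given compound or DMSO vehicle and incubated 16 hr at 37C, 5% CO2. Luciferase activity was read after 30 min at room temperature with Amplite; a rise signals genotoxic stress.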

[3] = qHTS assay for small molecule agonists of the p53 signaling pathway - cell viability (AID 651633; calls by dose curve; further: nearly all actives have a fitted effect of over 30% in size; further: potency means the concentration at half of the fitted maximal effect)
Outline: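 Viability counter-read: CellTiter-Glo luminescence (30 min, room temperature) in the same p53RE-bla plates. These plates had been exposed to compounds for 16 h at 37 C.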

[4] = qHTS assay for small molecule disruptors of the mitochondrial membrane potential (AID 720635); further: potency means the concentration at half of the fitted maximal effect
Outline: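 Mitochondrial membrane potential tracked with Mito-MPS dye, red aggregates (ex 540/em 590 nm) against green monomers (ex 490/em 535 nm). Compound treatment 1 hr at 37C, dye 30 min in HepG2.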

[5] = qHTS assay to test for compound auto fluorescence at 590 nm (red) in HepG2 cells (AID 720674)
Outline: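 Red autofluorescence (Ex/Em 540/590 nm, Rose Bengal sodium equivalents) was measured in HepG2 cells, 2,000 per well in MEM plus 10% FBS, plated overnight at 37 C. Readings were taken 1 hr after adding 23 nL compound or DMSO, at 37 C and 5% CO2.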

[6] = qHTS assay to test for compound auto fluorescence at 535 nm (green) in HepG2 cells (AID 720675)
[7] = qHTS assay to test for compound auto fluorescence at 460 nm (blue) in HEK293 cells (AID 720678)
Outline: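 HEK293 cells (2,000/well, medium with 10% dialyzed FBS) attached 4-5 hr, then exposed to compound overnight at 37C, 5% CO2. Blue fluorescence read at 405/460 nm, with triamterene as reference fluorophore.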

[8] = qHTS assay to test for compound auto fluorescence at 590 nm (red) in HEK293 cells (AID 720679)
Outline: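 HEK293 cells (2,000/well, 10% dialyzed FBS) attached 4-5 hr, then dosed with compound or DMSO and incubated overnight at 37C, 5% CO2. Red fluorescence read at 540/590 nm, Rose Bengal sodium as reference fluorophore.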

[9] = qHTS assay to test for compound auto fluorescence at 535 nm (green) in HEK293 cells (AID 720680)
[10] = qHTS assay to test for compound auto fluorescence at 460 nm (blue) in HEK293 cell free culture (AID 720681)
Outline: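 Blue fluorescence (Ex 405/Em 460 nm, triamterene-equivalent) was read immediately after pin transfer of compound or DMSO into medium (DMEM, 10% FBS) without cells.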

[11] = qHTS assay to test for compound auto fluorescence at 535 nm (green) in HEK293 cell free culture (AID 720682)
Outline: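 Compounds were pin-transferred into cell-free DMEM with 10% FBS, and green fluorescence was read at excitation 485 nm and emission 535 nm. Intensities were expressed as fluorescein-equivalent values.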

[12] = qHTS assay to test for compound auto fluorescence at 590 nm (red) in HEK293 cell free culture (AID 720683)
Outline: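 Red-channel autofluorescence of compounds in culture medium (DMEM, 10% FBS), no cells, measured at 540/590 nm. Rose Bengal sodium is the reference fluorophore for equivalence.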

[13] = qHTS assay to test for compound auto fluorescence at 590 nm (red) in HepG2 cell free culture (AID 720684)
Outline: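 Plate contents were MEM with 10% FBS plus test compound or DMSO, no cells. Fluorescence was recorded with 540 nm excitation and 590 nm emission.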

[14] = qHTS assay to test for compound auto fluorescence at 460 nm (blue) in HepG2 cell free culture (AID 720685)
Outline: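 Compound (23 nL) or DMSO pinned into cell-free MEM with 10% FBS; blue fluorescence read at 405/460 nm excitation/emission, expressed as auto-fluorescence equivalency to triamterene.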

[15] = qHTS assay to test for compound auto fluorescence at 535 nm (green) in HepG2 cell free culture (AID 720686)
[16] = qHTS assay to test for compound auto fluorescence at 460 nm (blue) in HepG2 cells (AID 720687)
Outline: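 Blue-channel autofluorescence (Ex/Em 405/460 nm, triamterene-equivalent) was measured after 1 hr compound exposure at 37 C, 5% CO2. Cells were HepG2, plated overnight at 37 C in MEM plus 10% FBS.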

[17] = biological target: Glucocorticoid receptor (Homo sapiens) (UniProt P04150); assay: qHTS assay to identify small molecule agonists of the glucocorticoid receptor (GR) signaling pathway (AID 720691; active means well fitted activation curve with a large enough effect in the signal ratio in the repeat runs, not every such curve was filed as active; inconclusive means weak or mixed curves, or effect the other way; inactive means no such curve, though single readings can be large or run the other way; the % refers to the signal ratio; further: potency means the concentration at half of the fitted maximal effect)
Outline: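 GR-bla HeLa cells carrying a GRE-driven beta-lactamase reporter, exposed to compounds for 18 h at 37 C. Reporter activation read as fluorescence after 2 h with LiveBLAzer B/G FRET substrate at room temperature.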

[18] = biological target: Glucocorticoid receptor (Homo sapiens) (UniProt P04150); assay: qHTS assay to identify small molecule antagonists of the glucocorticoid receptor (GR) signaling pathway (AID 720692; active means well fitted inhibition curve with a large enough effect in the signal ratio in the repeat runs, not every such curve was filed as active; inconclusive means weak or mixed curves, or effect the other way; inactive means no such curve, though single readings can be large or run the other way; the % refers to the signal ratio)
Outline: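 GR-bla HeLa cells carrying a GRE-driven beta-lactamase reporter received compound after 4 h plating, then dexamethasone (5 nM final). After 18 h at 37C, the FRET substrate was loaded for 2 h at room temperature and fluorescence read.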

[19] = qHTS assay for small molecule disruptors of the mitochondrial membrane potential - cell viability (AID 720634; calls by dose curve;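 further: human HepG2 liver cancer cells; series mostly up to about 83 µM; nearly all actives have a fitted effect of over 20% in size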)
Outline: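 HepG2 cells, 2,000 per well, attached overnight, then treated 1 hr at 37 C, 5% CO2. Viability read as ATP by CellTiter-Glo luminescence after 30 min at room temperature. Read in the same wells as the m-MPI membrane-potential dye assay.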

[20] = qHTS assay for small molecules that induce genotoxicity in human embryonic kidney cells expressing luciferase-tagged ATAD5 - cell viability (AID 651634; calls by dose curve; further: nearly all actives have a fitted effect of over 25% in size)
Outline: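 HEK293T cells carrying luciferase-tagged ATAD5, 2,000 cells/well, exposed to compound for 15.5 hr at 37C. Viability read as live-cell protease activity by CellTiter-Fluor fluorescence after 30 min at 37C.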

Glucocorticoid receptor (Homo sapiens), sequence (P04150 whole entry, looked up): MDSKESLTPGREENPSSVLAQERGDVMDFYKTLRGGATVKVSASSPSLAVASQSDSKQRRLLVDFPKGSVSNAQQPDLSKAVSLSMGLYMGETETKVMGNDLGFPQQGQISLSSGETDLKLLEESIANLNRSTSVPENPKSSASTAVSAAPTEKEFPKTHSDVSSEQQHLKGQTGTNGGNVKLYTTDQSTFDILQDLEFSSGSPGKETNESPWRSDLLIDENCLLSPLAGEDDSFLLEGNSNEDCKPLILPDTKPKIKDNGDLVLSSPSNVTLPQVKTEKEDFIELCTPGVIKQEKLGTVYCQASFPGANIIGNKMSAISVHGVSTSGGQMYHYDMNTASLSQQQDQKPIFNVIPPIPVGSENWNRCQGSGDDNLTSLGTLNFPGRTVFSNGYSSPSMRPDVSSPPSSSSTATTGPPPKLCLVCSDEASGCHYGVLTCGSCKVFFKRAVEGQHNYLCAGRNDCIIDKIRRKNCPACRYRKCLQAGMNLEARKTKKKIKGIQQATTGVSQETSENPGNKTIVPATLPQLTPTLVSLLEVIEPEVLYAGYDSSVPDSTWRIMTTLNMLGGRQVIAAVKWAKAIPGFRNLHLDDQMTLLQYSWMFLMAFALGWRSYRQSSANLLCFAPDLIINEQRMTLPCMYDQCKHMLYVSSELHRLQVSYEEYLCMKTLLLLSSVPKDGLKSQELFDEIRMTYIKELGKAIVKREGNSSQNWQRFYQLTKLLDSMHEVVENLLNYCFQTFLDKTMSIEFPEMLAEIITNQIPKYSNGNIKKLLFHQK

Row | Structure (SMILES) | Potency [1] | Potency [2] | Potency [3] | Potency [4] | outcome [5] | outcome [6] | Potency [7] | outcome [8] | outcome [9] | Potency [10] | outcome [11] | outcome [12] | outcome [13] | Potency [14] | outcome [15] | Potency [16] | Potency [17] | Potency [18] | Potency [19] | Potency [20]
1 | O=[N+]([O-])c1cccc(S(=O)(=O)NCCNS(=O)(=O)c2cccc([N+](=O)[O-])c2)c1 | inactive | inactive | inactive | 11.9 µM (active) | inactive | inactive | inactive | inactive | inactive | inactive | inactive | inactive | inactive | inactive | inactive | inactive | inactive | inactive |  | 
2 | CC#N | inactive | inactive | inactive |  | inactive | inactive | inactive | inactive | inactive | inactive | inactive | inactive | inactive | inactive |  |  | inactive | inactive | inactive | 
3 | CC(C)CCCC(=O)O | inactive | inactive | inactive |  | inactive | inactive | inactive |  | inactive | inactive | inactive | inactive | inactive | inactive | inactive | inactive | inactive | inactive |  | inactive
4 | O=C(O)c1cccnc1C(=O)O | inactive | inactive | inactive |  | inactive | inactive | inactive | inactive |  | inactive | inactive | inactive | inactive | inactive |  | inactive |  |  |  | inactive
5 | CC[C@@H]([C@H](C)O)n1ncn(-c2ccc(N3CCN(c4ccc(OC[C@@H]5CO[C@@](Cn6cncn6)(c6ccc(F)cc6F)C5)cc4)CC3)cc2)c1=O | inactive | inactive | 29.8 µM (active) |  | inactive | inactive | inactive | inactive | inactive | inactive | inactive | inactive | inactive | inactive | inactive | inactive | inactive |  | inactive | 
6 | CN1CCCN=C1/C=C/c1cccs1 | inactive | inactive | inactive | inactive |  | inactive | inactive | inactive | inactive | inactive | inactive | inactive | inactive | inactive | inactive | inactive | inactive | inactive | inactive | 
7 | Cc1nc2ccccn2c(=O)c1CCN1CCC(C(=O)c2ccc(F)cc2)CC1 | inactive | inactive | inactive |  | inactive | inactive | inactive | inactive | inactive | inactive | inactive | inactive | inactive | inactive | inactive |  | inactive |  |  | inactive
8 | C[C@@H]1C[C@H]2[C@@H]3CCC4=CC(=O)C=C[C@]4(C)[C@@]3(F)[C@@H](O)C[C@]2(C)[C@H]1C(=O)CO | inactive | inactive | inactive | inactive | inactive | inactive | inactive | inactive | inactive | inactive | inactive | inactive | inactive | inactive | inactive | inactive | 8.5 nM [inconclusive] (active) |  | inactive | 
9 | O=S1OCCO1 | inactive | inactive | inactive |  |  | inactive | inactive | inactive | inactive | inactive | inactive | inactive | inactive | inactive | inactive | inactive |  |  |  | inactive
10 | CN1CCN(c2c(F)cc3c(=O)c(C(=O)O)cn4c3c2OCN4C)CC1 | inactive | inactive | inactive |  | inactive | inactive | inactive | inactive | inactive | inactive | inactive | inactive | inactive | inactive | inactive | inactive | inactive | inactive |  | inactive
11 | CC(C)CCCCCCOC(=O)CCCCC(=O)OCCCCCCC(C)C | inactive | inactive | inactive |  | inactive | inactive | inactive | inactive | inactive | inactive | inactive | inactive | inactive | inactive | inactive |  | inactive | inactive |  | inactive
12 | CCC(C)=O | inactive | inactive | inactive |  | inactive | inactive | inactive | inactive |  | inactive | inactive | inactive | inactive | inactive | inactive | inactive | inactive |  |  | inactive
13 | O=C(O)c1snc(Cl)c1Cl | inactive | inactive | inactive |  | inactive | inactive | inactive | inactive | inactive | inactive | inactive | inactive | inactive | inactive | inactive |  | inactive |  | inactive | 
14 | C[N+](C)(C)CCOC(N)=O | inactive | inactive | inactive | inactive | inactive | inactive | inactive | inactive | inactive | inactive | inactive | inactive | inactive | inactive | inactive |  |  |  | inactive | 
15 | CC(C)(C)C(=O)O | inactive | inactive | inactive |  | inactive | inactive | inactive | inactive |  | inactive | inactive | inactive | inactive | inactive | inactive |  | inactive |  |  | inactive
16 | COc1ccc(CCC(=O)c2c(O)cc(O[C@@H]3O[C@H](CO)[C@@H](O)[C@H](O)[C@H]3O[C@@H]3O[C@@H](C)[C@H](O)[C@@H](O)[C@H]3O)cc2O)cc1O | inactive | inactive | inactive | inactive | inactive | inactive | inactive | inactive | inactive | inactive | inactive | inactive | inactive | inactive | inactive | inactive | inactive |  |  | 
